Data published in the antibiotic and cytotoxicity screens of Wong et al. (2023).
The whole screen tested about 39,000 compounds, of which about 1,500 (3.8%) were called active. The sample holds actives, similar compounds and a random draw of the others, so the mix is not that of the screen.

The compounds below were run on HSkMC (human skeletal muscle cells) (assay: cytotoxicity call (relative viability < 0.9)). Conditions: 10 µM.

SMILES | cytotoxicity call
C[C@@H]1CN([C@H](C)CO)C(=O)c2cc(NC(=O)NC3CCCCC3)ccc2O[C@H]1CN(C)Cc1ccc(Oc2ccccc2)cc1 | inactive
COC(=O)C1=C(C)NC(C)=C(C(=O)OCCCN2CCC(c3ccccc3)(c3ccccc3)CC2)[C@H]1c1cccc([N+](=O)[O-])c1 | active
Cc1noc(C)c1S(=O)(=O)N(C)C[C@H]1Oc2ccc(NC(=O)C3CCCCC3)cc2CC(=O)N([C@H](C)CO)C[C@@H]1C | inactive
CC(C)(C)OC(=O)C[C@@H]1CC=CC[C@@H](CC(=O)N[C@@H](CO)Cc2ccccc2)C(=O)N[C@@H](C(C)(C)C)COC1=O | inactive
C[C@H](CO)N1C[C@H](C)[C@H](CN(C)Cc2ccc(-c3ccccc3)cc2)Oc2ccc(NC(=O)Nc3ccc(C(F)(F)F)cc3)cc2CC1=O | active
Cc1noc(C)c1S(=O)(=O)Nc1ccc2c(c1)C(=O)N([C@H](C)CO)C[C@H](C)[C@H](CN(C)S(C)(=O)=O)OCCCC[C@H](C)O2 | inactive
Cc1noc(C)c1NC(=O)N(C)C[C@@H]1Oc2ccc(NC(=O)C3CC3)cc2CC(=O)N([C@@H](C)CO)C[C@@H]1C | inactive
COc1ccc(S(=O)(=O)N(C)C[C@H]2OCCCC[C@@H](C)Oc3ccc(NC(=O)Nc4ccccc4)cc3C(=O)N([C@@H](C)CO)C[C@@H]2C)cc1 | inactive
C[C@H](CO)N1C[C@H](C)[C@@H](CN(C)S(=O)(=O)c2cn(C)cn2)Oc2c(NC(=O)CCC(F)(F)F)cccc2C1=O | inactive
O=C(Cc1ccncc1)NCC[C@H]1CC[C@H](NC(=O)C2CCOCC2)[C@H](CO)O1 | inactive
COc1ccccc1CNC(=O)C[C@@H]1C[C@@H]2c3cc(NC(=O)Nc4ccc(C(F)(F)F)cc4)ccc3O[C@@H]2[C@@H](CO)O1 | inactive
COc1ccc(-c2cnc3c(c2)C(=O)N([C@@H](C)CO)C[C@H](C)[C@H](CN(C)C(=O)Cc2ccccn2)O3)cc1 | inactive
C[C@@H](NC(=O)C[C@@H]1CC[C@H](NC(=O)CN2CCOCC2)[C@@H](CO)O1)c1ccccc1 | inactive
COc1ccc2c3c(n(c2c1)C)[C@@H](CO)N(CC1CC1)C[C@]13CCN(CC1)S(=O)(=O)c1cn(cn1)C | inactive
C[C@@H]1CCCCO[C@@H](CN(C)Cc2ccc(Cl)c(Cl)c2)[C@H](C)CN([C@@H](C)CO)C(=O)c2cc(NC(=O)c3ccccc3)ccc2O1 | active
Cc1ccc(S(=O)(=O)Nc2ccc3c(c2)CC(=O)N([C@H](C)CO)C[C@H](C)[C@H](CN(C)Cc2ccc(-c4ccccc4)cc2)O3)cc1 | inactive
COc1ccc(NC(=O)Nc2ccc3c(c2)C(=O)N([C@H](C)CO)C[C@@H](C)[C@@H](CN(C)Cc2ccc(C(F)(F)F)cc2)OCCCC[C@H](C)O3)cc1 | inactive
COc1cc2c(cc1O)CCN[C@]21CS[C@@H]2c3c(OC(C)=O)c(C)c4c(c3[C@H](COC1=O)N1[C@@H]2[C@H]2c3c(cc(C)c(OC)c3O)C[C@@H]([C@@H]1O)N2C)OCO4 | active
COc1cccc(NC(=O)N(C)C[C@H]2OCc3ccccc3-c3c(n(C)c4ccccc34)C(=O)N([C@H](C)CO)C[C@H]2C)c1 | inactive
NS(=O)(=O)C#Cc1ccccc1 | active
C[C@H](CO)N1C[C@H](C)[C@H](CN(C)S(C)(=O)=O)Oc2c(NC(=O)CCCCCC(=O)Nc3ccccc3N)cccc2C1=O | inactive
COc1cc(-c2ccc(NN=C3C=Cc4c(S(=O)(=O)O)cc(S(=O)(=O)O)c(N)c4C3=O)c(OC)c2)ccc1NN=C1C=Cc2c(S(=O)(=O)O)cc(S(=O)(=O)O)c(N)c2C1=O | active
C[C@@H]1CN([C@@H](C)CO)C(=O)Cc2cc(NC(=O)NC3CCCCC3)ccc2O[C@@H]1CN(C)Cc1ccc(Cl)c(Cl)c1 | inactive
C[C@@H]1CN([C@H](C)CO)C(=O)Cc2cc(NC(=O)C3CCCCC3)ccc2O[C@H]1CN(C)Cc1ccc(Oc2ccccc2)cc1 | inactive
C[C@@H]1CN([C@@H](C)CO)C(=O)c2cc(NC(=O)Nc3cccc4ccccc34)ccc2O[C@@H]1CN(C)C(=O)Nc1ccc(F)cc1 | inactive
COc1cccc(C#Cc2ccc3c(c2)O[C@@H](CN(C)C(=O)c2ccccn2)[C@H](C)CN([C@@H](C)CO)S3(=O)=O)c1 | inactive

SMILES | cytotoxicity call
CCCN(C)C[C@H]1OCCCC[C@@H](C)Oc2ccc(NS(C)(=O)=O)cc2C(=O)N([C@H](C)CO)C[C@@H]1C | inactive
C[C@H]1CN([C@@H](C)CO)C(=O)Cc2cc(NC(=O)Cn3cnnn3)ccc2O[C@H]1CN(C)Cc1ccncc1 | inactive
CC(C)(C)[S@](=O)N1Cc2cc(C(=O)NCCc3ccncc3)nc(-c3cccc(-c4ccccc4)c3)c2[C@@H]1CCO | inactive
COc1cccc(S(=O)(=O)Nc2ccc3c(c2)[C@@H]2C[C@H](CC(=O)NCc4cccc(F)c4)O[C@@H](CO)[C@@H]2O3)c1 | inactive
CNC(=O)c1cccc(S(N)(=O)=O)c1 | inactive
C[C@@H]1CCCCO[C@H](CN(C)Cc2ccccc2)[C@@H](C)CN([C@H](C)CO)C(=O)c2cc(NS(=O)(=O)c3ccccc3)ccc2O1 | inactive
COc1cc(C(=O)NCCCN2CCCN(CCCNC(=O)c3cc(OC)c(OC)c(OC)c3)CC2)cc(OC)c1OC | inactive
C[C@@H]1CN([C@H](C)CO)C(=O)c2cc(NC(=O)Nc3ccc(C(F)(F)F)cc3)ccc2O[C@H]1CN(C)Cc1ccc2c(c1)OCO2 | inactive
Cc1noc(C)c1NC(=O)Nc1cccc2c1O[C@@H](CN(C)Cc1ccc(Oc3ccccc3)cc1)[C@@H](C)CN([C@@H](C)CO)C2=O | inactive
C[C@@H]1CCCCO[C@@H](CN(C)C(=O)Nc2cccc3ccccc23)[C@H](C)CN([C@@H](C)CO)C(=O)c2cc(NC(=O)Nc3ccc(C(F)(F)F)cc3)ccc2O1 | inactive
Cc1ccc(S(=O)(=O)Nc2ccc3c(c2)CC(=O)N([C@H](C)CO)C[C@@H](C)[C@H](CN(C)Cc2ccc(-c4ccccc4)cc2)O3)cc1 | active
C[C@@H]1CN([C@@H](C)CO)S(=O)(=O)c2ccc(C#Cc3ccccc3)cc2O[C@@H]1CN(C)C(=O)CN(C)C | inactive
COc1ccc(S(=O)(=O)Nc2ccc3c(c2)C(=O)N([C@@H](C)CO)C[C@H](C)[C@@H](CN(C)Cc2ccc(-c4ccccc4)cc2)O3)cc1 | inactive
S=C(NCCCc1cnc[nH]1)NCCCN(Cc1ccc(Cl)c(Cl)c1)c1ccc(Br)cn1 | active
CC(C)(C)NCC(O)COc1ccccc1C1CCCC1.O=S(=O)(O)O (centres undefined) | inactive
Cc1ccc(S(=O)(=O)Nc2ccc3c(c2)CC(=O)N([C@@H](C)CO)C[C@@H](C)[C@@H](CN(C)Cc2ccc(C(F)(F)F)cc2)O3)cc1 | active
CCN(CC)CCOc1ccc(Nc2ncc3cc(-c4c(Cl)cccc4Cl)c(=O)n(C)c3n2)cc1 | active
C[C@@H]1CN([C@@H](C)CO)C(=O)c2cc(NC(=O)Nc3ccc(F)cc3)ccc2O[C@H]1CN(C)Cc1ccc(Cl)c(Cl)c1 | inactive
Cc1ccc(OCCn2c(CC(C)(C)C)nc3ccccc32)cc1 | inactive
COc1ccc(S(=O)(=O)N(C)C[C@H]2Oc3c(NC(=O)NC(C)C)cccc3C(=O)N([C@H](C)CO)C[C@H]2C)cc1 | inactive
C=CC(=O)Nc1cccc(Nc2nc(Nc3ccc(NC4CN(CCF)C4)cc3OC)ncc2C(F)(F)F)c1 | active
CC(C)N1C[C@H](C)[C@@H](CN(C)Cc2ccc(Oc3ccccc3)cc2)Oc2c(NC(=O)C3CCNCC3)cccc2C1=O | active
Cc1cc(-c2cccs2)cc(C)n1 | inactive
Cc1ccccc1S(=O)(=O)N(C)C[C@@H]1Oc2ccc(NC(=O)Nc3cccc(C(F)(F)F)c3)cc2CC(=O)N([C@@H](C)CO)C[C@@H]1C | active
CCCC#Cc1cnc2c(c1)C(=O)N([C@H](C)CO)C[C@H](C)[C@H](CN(C)C(=O)c1ccc3c(c1)OCO3)O2 | inactive
C[C@@H]1CN([C@H](C)CO)C(=O)c2cc(NC(=O)Nc3ccc(C(F)(F)F)cc3)ccc2O[C@@H]1CN(C)Cc1ccccc1 | inactive

SMILES | cytotoxicity call
C[C@@H]1CN([C@@H](C)CO)C(=O)c2cc(NC(=O)Nc3ccc(F)cc3)ccc2O[C@@H](C)CCCCO[C@H]1CN(C)CC1CCCCC1 | inactive
C[C@@H]1CN([C@H](C)CO)C(=O)Cc2cc(NC(=O)Cc3cn(C)c4ccccc34)ccc2O[C@H]1CN(C)Cc1ccc(-c2ccccc2)cc1 | active
COc1ccc(S(=O)(=O)Nc2ccc3c(c2)C(=O)N([C@H](C)CO)C[C@@H](C)[C@@H](CN(C)Cc2ccc(Oc4ccccc4)cc2)O3)cc1 | inactive
C[C@H]1CN([C@@H](C)CO)C(=O)Cc2cc(NC(=O)Nc3ccc(C(F)(F)F)cc3)ccc2O[C@@H]1CN(C)Cc1ccncc1 | inactive
Cc1noc(C)c1NC(=O)Nc1ccc2c(c1)CC(=O)N([C@H](C)CO)C[C@@H](C)[C@@H](CN(C)S(=O)(=O)c1cn(C)cn1)O2 | inactive
Cc1ccc(S(=O)(=O)Nc2ccc3c(c2)C(=O)N([C@H](C)CO)C[C@H](C)[C@@H](CN(C)S(C)(=O)=O)O3)cc1 | inactive
OC[C@H]1O[C@H](Nc2ccccc2)C[C@@H]1O | inactive
C[C@H]1CN([C@@H](C)CO)C(=O)c2cc(NC(=O)Nc3ccc4c(c3)OCO4)ccc2O[C@@H]1CN(C)Cc1ccc(C(F)(F)F)cc1 | inactive
C[C@H](CO)N1C[C@H](C)[C@H](CN(C)Cc2ccc(-c3ccccc3)cc2)Oc2ccc(NC(=O)Nc3ccc4c(c3)OCO4)cc2CC1=O | inactive
CC(C)CC#Cc1cnc2c(c1)C(=O)N([C@H](C)CO)C[C@H](C)[C@@H](CN(C)C(=O)CN1CCOCC1)O2 | inactive
CCCNC(=O)N1C[C@@H](C)[C@@H](OC)CN(C)C(=O)c2ccc(NS(=O)(=O)CC(F)(F)F)cc2OC[C@@H]1C | inactive
C[C@@H]1CN([C@H](C)CO)S(=O)(=O)c2ccc(/C=C/c3ccccc3)cc2O[C@@H]1CN(C)C(=O)Nc1cc(F)ccc1F | inactive
C[C@H](CO)N1C[C@H](C)[C@@H](CN(C)Cc2ccc3c(c2)OCO3)Oc2c(NC(=O)Nc3ccc(C(F)(F)F)cc3)cccc2C1=O | active
COc1ccc(NC(=O)Nc2ccc3c(c2)C(=O)N([C@@H](C)CO)C[C@H](C)[C@@H](CN(C)C(=O)Nc2ccc(F)cc2)OCCCC[C@H](C)O3)cc1 | inactive
C[C@H](CO)N1C[C@H](C)[C@H](CN(C)Cc2ccc(C(F)(F)F)cc2)OCCCC[C@H](C)Oc2ccc(NC(=O)Nc3ccc(C(F)(F)F)cc3)cc2C1=O | inactive
C[C@H]1CN([C@@H](C)CO)C(=O)c2cccc(NC(=O)c3ccc(-c4nccs4)cc3)c2O[C@H]1CN(C)C(=O)Nc1ccc(C(F)(F)F)cc1 | inactive
CN1C(=O)c2cc(NC(=O)C3CCOCC3)ccc2OC[C@@H]2O[C@@H](CC(=O)NCc3ccccc3F)CC[C@H]21 | inactive
CO/N=[N+](\[O-])NC(C)C | inactive
COCCOC(=O)N1C(=O)[C@@]2(c3cc(C#CC4=CCCCC4)ccc31)[C@H](C(=O)N1CCc3cc(OC)c(OC)cc3C1)[C@H]1C(=O)O[C@H](c3ccccc3)[C@H](c3ccccc3)N1[C@@H]2c1ccccc1OCCO | active
C[C@H]1CN([C@@H](C)CO)C(=O)CCCn2nncc2CO[C@@H]1CN(C)S(=O)(=O)c1ccc(-n2cccn2)cc1 | inactive
CCCCCCCCCCNc1cc(CO)c2cc[nH]c2c1 | inactive
Cc1ccc(S(=O)(=O)N(C)C[C@@H]2Oc3ccc(NC(=O)Nc4ccc(C(F)(F)F)cc4)cc3C(=O)N([C@H](C)CO)C[C@@H]2C)cc1 | inactive
C[C@@H]1CN([C@H](C)CO)C(=O)c2cc(NS(=O)(=O)c3cn(C)cn3)ccc2O[C@H]1CN(C)Cc1ccc2c(c1)OCO2 | inactive
C[C@H](CO)N1C[C@H](C)[C@H](CN(C)S(=O)(=O)c2cccs2)OCCCC[C@H](C)Oc2ccc(NC(=O)Nc3cccc4ccccc34)cc2C1=O | active
Cc1ccc(S(=O)(=O)N(C)C[C@@H]2OCCCC[C@@H](C)Oc3ccc(NS(C)(=O)=O)cc3C(=O)N([C@@H](C)CO)C[C@H]2C)cc1 | inactive
